Data from PubChem BioAssay (EPA / NIEHS).
“And” between values parts separate entries of the source, which are not always exact repeats. Equal values may be shown once. Some compounds were tested as several samples or in several runs, with calls that do not always agree. The source made the active and inactive calls. The calls were made as follows: active = hit-call score of the fitted dose curve at least 0.9, where 1 is the maximum; inactive = score below 0.9.

Tests used:
[1] = read-out: Interleukin-1 alpha (IL1a), IL1A (gene 3552); assay: BSK_KF3CT_IL1a: BioMAP Diversity Plus: KF3CT Assay for Interleukin-1 alpha (IL1a) Biomarker Activity (AID 2283070); settings: primary human keratinocytes with fibroblasts; actives raise or lower the signal
Procedure, shortened: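 Primary skin co-culture (keratinocytes, foreskin fibroblasts), 24 h exposure; ELISA for IL-1a; bidirectional curve fit vs DMSO.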

[2] = read-out: TIMP metallopeptidase inhibitor 2 (TIMP2), TIMP2 (gene 7077); assay: BSK_KF3CT_TIMP2: BioMAP Diversity Plus: KF3CT Assay for TIMP metallopeptidase inhibitor 2 (TIMP2) Biomarker Activity (AID 2283071); settings: primary human keratinocytes with fibroblasts; actives raise or lower the signal
Procedure, shortened: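 Chemicals were dosed onto human skin primary co-cultures of keratinocytes and foreskin fibroblasts, and TIMP-2 was measured by ELISA after 24 hours. Activity in either direction was fitted relative to DMSO.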

[3] = read-out: Transforming growth factor beta 1 (TGFb1), TGFB1 (gene 7040); assay: BSK_KF3CT_TGFb1: BioMAP Diversity Plus: KF3CT Assay for Transforming growth factor beta 1 (TGFb1) Biomarker Activity (AID 2283072); settings: primary human keratinocytes with fibroblasts; actives raise or lower the signal
Procedure, shortened: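 KF3CT co-culture (keratinocytes + fibroblasts), 24 h exposure → TGF-b1 ELISA → bidirectional fit, DMSO = baseline. Parallel SRB total-protein staining (0.1% SRB, 10% TCA fixation, 560 nm) for cytotoxicity.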

[4] = read-out: C-C motif chemokine 2 (Homo sapiens) (UniProt P13500); assay: BSK_KF3CT_MCP1: BioMAP Diversity Plus: KF3CT Assay for Monocyte Chemoattractant Protein 1 (MCP1/CCL2) Biomarker Activity (AID 2283073); settings: primary human keratinocytes with fibroblasts; actives raise or lower the signal
Procedure, shortened: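 Biomarker MCP-1 is measured by ELISA in primary human keratinocytes co-cultured with foreskin fibroblasts, 24 h after chemical treatment; DMSO serves as the negative control and activity baseline.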

[5] = read-out: Matrix Metallopeptidase 9 (MMP9), MMP9 (gene 4318); assay: BSK_KF3CT_MMP9: BioMAP Diversity Plus: KF3CT Assay for Matrix Metallopeptidase 9 (MMP9) Biomarker Activity (AID 2283074); settings: primary human keratinocytes with fibroblasts; actives raise or lower the signal;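 as to AC50: MMP9 protein level quantified by ELISA in the co-culture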
Procedure, shortened: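 ELISA read-out of MMP-9 at 24 h post-dosing in a co-culture of human skin keratinocytes and foreskin fibroblasts. Gain or loss of signal was fitted in both directions against DMSO.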

[6] = read-out: urokinase plasminogen activator (uPA), PLAU (gene 5328); assay: BSK_KF3CT_uPA: BioMAP Diversity Plus: KF3CT Assay for urokinase plasminogen activator (uPA) Biomarker Activity (AID 2283075); settings: primary human keratinocytes with fibroblasts; actives raise or lower the signal
Procedure, shortened: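 Skin co-culture (keratinocytes + foreskin fibroblasts), human primary; 24 h post-dose; uPA by ELISA; gain/loss fit vs DMSO baseline.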

[7] = read-out: CD40, CD40 (gene 958); assay: BSK_LPS_CD40: BioMAP Diversity Plus: LPS Assay for CD40 Biomarker Activity (AID 2283076); settings: primary human HUVEC with PBMC; actives raise or lower the signal
Procedure, shortened: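 Using a multiplexed primary human co-culture (umbilical vein endothelium plus PBMC), CD40 was read by ELISA 24 h after dosing, with cytotoxicity tracked by sulforhodamine B staining of parallel cultures and activity fitted bidirectionally versus DMSO.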

[8] = read-out: E-selectin (Homo sapiens) (UniProt P16581); assay: BSK_LPS_Eselectin: BioMAP Diversity Plus: LPS Assay for Eselectin Biomarker Activity (AID 2283077); settings: primary human HUVEC with PBMC; actives raise or lower the signal
Procedure, shortened: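 Dose chemical onto LPS-driven HUVEC/PBMC co-culture; after 24 h, run ELISA for E-selectin; fit up- and down-going responses relative to DMSO control.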

[9] = read-out: Interleukin-8 (IL8), CXCL8 (gene 3576); assay: BSK_LPS_IL8: BioMAP Diversity Plus: LPS Assay for Interleukin-8 (IL8) Biomarker Activity (AID 2283078); settings: primary human HUVEC with PBMC; actives raise or lower the signal
Procedure, shortened: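 In this LPS system, chemical-treated human umbilical vein endothelium/PBMC co-cultures were harvested at 24 h for IL-8 ELISA.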

[10] = BSK_LPS_SRB: Viability Assessment in the BioMAP Diversity Plus: LPS Assay (AID 2283079); settings: primary human HUVEC with PBMC;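 also: total protein by sulforhodamine B absorbance as a cytotoxicity measure; measured one day after compound addition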
Procedure, shortened: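 Cytotoxicity endpoint in human endothelial–PBMC co-culture: 24 h exposure, then SRB (0.1%) staining, 560 nm read.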

[11] = read-out: Interleukin-1 alpha (IL1a), IL1A (gene 3552); assay: BSK_LPS_IL1a: BioMAP Diversity Plus: LPS Assay for Interleukin-1 alpha (IL1a) Biomarker Activity (AID 2283080); settings: primary human HUVEC with PBMC; actives raise or lower the signal
Procedure, shortened: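 Primary human HUVEC and PBMC co-culture stimulated with LPS is dosed and harvested at 24 h. Both increases and decreases in ELISA-measured IL-1a are scored relative to DMSO.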

[12] = read-out: Monocyte Chemoattractant Protein-1 (MCP1), CCL2 (gene 6347); assay: BSK_LPS_MCP1: BioMAP Diversity Plus: LPS Assay for Monocyte Chemoattractant Protein-1 (MCP1) Biomarker Activity (AID 2283081); settings: primary human HUVEC with PBMC; actives raise or lower the signal;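 as to AC50: secreted MCP-1 protein quantified by ELISA in culture supernatant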
Procedure, shortened: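 Values derive from bidirectional fitting against DMSO of ELISA-measured MCP-1 in a human primary endothelial and mononuclear cell co-culture, 24 h after chemical addition under LPS activation.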

[13] = BSK_LPS_PGE2: BioMAP Diversity Plus: LPS Assay for Prostaglandin E2 (PGE2) Biomarker Activity (AID 2283082); settings: primary human HUVEC with PBMC; actives raise or lower the signal;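 as to AC50: secreted prostaglandin E2 measured by ELISA in LPS-stimulated co-culture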
Procedure, shortened: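 Compounds were added to the LPS co-culture of endothelium and PBMC, and PGE2 was measured by ELISA after 24 h. Responses in either direction were fitted with DMSO as baseline.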

[14] = read-out: Macrophage colony-stimulating factor (MCSF), CSF1 (gene 1435); assay: BSK_LPS_MCSF: BioMAP Diversity Plus: LPS Assay for Macrophage colony-stimulating factor (MCSF) Biomarker Activity (AID 2283083); settings: primary human HUVEC with PBMC; actives raise or lower the signal
Procedure, shortened: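 Bidirectional fit versus DMSO of ELISA-measured M-CSF in co-cultured human umbilical vein endothelial cells and PBMC, sampled 24 h after dosing.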

[15] = read-out: Tissue Factor, F3 (gene 2152); assay: BSK_LPS_TissueFactor: BioMAP Diversity Plus: LPS Assay for Tissue Factor Biomarker Activity (AID 2283084); settings: primary human HUVEC with PBMC; actives raise or lower the signal
Procedure, shortened: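 Read-out: CD142 ELISA, 24 h. System: LPS-driven human endothelial/PBMC co-culture. Analysis: up- or down-signal fitted against DMSO.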

[16] = read-out: Tumor necrosis factor (Homo sapiens) (UniProt P01375); assay: BSK_LPS_TNFa: BioMAP Diversity Plus: LPS Assay for Tumour Necrosis Factor alpha (TNFa) Biomarker Activity (AID 2283085); settings: primary human HUVEC with PBMC; actives raise or lower the signal;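 as to AC50: TNFa protein level quantified by ELISA in the co-culture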
Procedure, shortened: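 Cells (umbilical vein endothelium plus peripheral blood mononuclear cells) were dosed with chemical, incubated 24 h, then TNFa was quantified by ELISA; values derive from bidirectional fitting with DMSO as baseline.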

[17] = read-out: CD40, CD40 (gene 958); assay: BSK_SAg_CD40: BioMAP Diversity Plus: SAg Assay for CD40 Biomarker Activity (AID 2283088); settings: primary human HUVEC with PBMC; actives raise or lower the signal
Procedure, shortened: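 Endpoint derived by fitting increases or decreases versus DMSO controls. CD40 is detected by fluorescence ELISA in a human vascular co-culture of endothelium and PBMC at 24 h.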

[18] = read-out: CD69, CD69 (gene 969); assay: BSK_SAg_CD69: BioMAP Diversity Plus: SAg Assay for CD69 Biomarker Activity (AID 2283089); settings: primary human HUVEC with PBMC; actives raise or lower the signal;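 as to AC50: cell surface CD69 protein quantified by ELISA with fluorescence detection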
Procedure, shortened: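 Primary human vascular co-culture (umbilical vein endothelium with peripheral blood mononuclear cells) exposed to test chemical for 24 h. CD69 levels quantified by fluorescence ELISA; DMSO served as negative control for bidirectional fitting.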

[19] = read-out: Vascular cell adhesion molecule 1 (VCAM1), VCAM1 (gene 7412); assay: BSK_LPS_VCAM1: BioMAP Diversity Plus: LPS Assay for Vascular cell adhesion molecule 1 (VCAM1) Biomarker Activity (AID 2283086); settings: primary human HUVEC with PBMC; actives raise or lower the signal
Procedure, shortened: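 Cells are dosed in an LPS-stimulated endothelial/mononuclear co-culture and, after 24 h, VCAM-1 is quantified by ELISA. Activity in either direction is fitted relative to the DMSO negative control.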

[20] = read-out: CD38, CD38 (gene 952); assay: BSK_SAg_CD38: BioMAP Diversity Plus: SAg Assay for CD38 Biomarker Activity (AID 2283087); settings: primary human HUVEC with PBMC; actives raise or lower the signal
Procedure, shortened: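 CD38 quantified by ELISA (fluorescence) in a superantigen-activated endothelial cell–PBMC co-culture at 24 h post-dose. Activity fitted in both directions relative to DMSO; parallel SRB and Alamar Blue cytotoxicity read-outs.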

Measured: AC50

Chain of E-selectin (Homo sapiens) (P16581 whole entry, looked up): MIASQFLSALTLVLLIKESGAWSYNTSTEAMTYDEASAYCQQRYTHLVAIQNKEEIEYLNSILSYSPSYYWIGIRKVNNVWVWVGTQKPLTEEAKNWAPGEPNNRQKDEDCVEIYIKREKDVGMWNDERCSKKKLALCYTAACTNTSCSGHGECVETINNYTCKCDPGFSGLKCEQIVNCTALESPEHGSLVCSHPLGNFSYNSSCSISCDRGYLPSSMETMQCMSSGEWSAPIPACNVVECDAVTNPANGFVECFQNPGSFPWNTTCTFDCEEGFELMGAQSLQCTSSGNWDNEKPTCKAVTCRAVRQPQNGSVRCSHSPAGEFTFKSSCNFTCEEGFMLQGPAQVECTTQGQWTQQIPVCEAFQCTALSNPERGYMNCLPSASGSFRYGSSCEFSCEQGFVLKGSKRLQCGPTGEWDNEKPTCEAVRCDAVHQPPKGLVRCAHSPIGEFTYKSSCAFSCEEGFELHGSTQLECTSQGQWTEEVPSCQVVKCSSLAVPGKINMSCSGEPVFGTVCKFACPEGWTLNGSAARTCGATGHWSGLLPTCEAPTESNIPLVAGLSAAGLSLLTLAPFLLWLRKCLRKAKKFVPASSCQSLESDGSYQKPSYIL
Chain of Tumor necrosis factor (Homo sapiens) (P01375 whole entry, looked up): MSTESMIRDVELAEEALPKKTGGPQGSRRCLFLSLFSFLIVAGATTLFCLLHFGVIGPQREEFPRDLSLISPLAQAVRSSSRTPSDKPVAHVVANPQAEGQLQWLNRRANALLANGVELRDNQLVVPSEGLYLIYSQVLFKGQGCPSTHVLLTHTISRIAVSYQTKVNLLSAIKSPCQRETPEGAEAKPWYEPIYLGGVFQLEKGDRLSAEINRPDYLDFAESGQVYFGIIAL

CCCCC1C(=O)N(c2ccccc2)N(c2ccccc2)C1=O
not listed: [19] | [20]
inactive: all other assays above

CC(C)[N+](C)(CCOC(=O)C1c2ccccc2Oc2ccccc21)C(C)C
active: [10] 3.97 µM
not listed: [19] | [20]
inactive: all other assays above

Oc1ccccc1Cc1ccccc1O
active: [13] 2.47 µM and 1.8 µM
not listed: [3] | [20]
inactive: all other assays above

C=CC(=O)OCCCCCCOC(=O)C=C
inactive: [4]
active: [1] 11.3 µM | [2] 20 µM | [3] 3.97 µM | [5] 12.5 µM | [6] 20 µM | [7] 7.82 µM | [9] 4.79 µM | [10] 20 µM | [11] 8.11 µM | [12] 4.29 µM | [13] 2.13 µM | [14] 5.31 µM | [15] 9.18 µM | [16] 3.96 µM | [19] 5.81 µM | [20] 3.8 µM | [17] 11 µM | [18] 2.98 µM

CC1=CC=C(C(C)C)CC1
not listed: [2] | [19]
inactive: all other assays above

Nc1nc(N)nc(-c2ccccc2)n1
not listed: [3] | [8] | [19] | [20]
inactive: all other assays above

CCOC(=O)/C=C\C(=O)OCC
active: [4] 3.97 µM
not listed: [8] | [20]
inactive: all other assays above

CCCCCCOC(=O)CCCCC(=O)OCCCCCC
not listed: [8] | [20]
inactive: all other assays above

C[N+](C)(C)CCCNS(=O)(=O)C(F)(F)C(F)(F)C(F)(F)C(F)(F)C(F)(F)C(F)(F)C(F)(F)C(F)(F)F
active: [5] 30 µM and 44.7 µM | [7] 42.8 µM and 25.4 µM | [9] 31.3 µM and 39.7 µM | [10] 22.5 µM and 33.8 µM | [11] 13.2 µM and 30 µM | [12] 36.4 µM | [13] 19.3 µM and 14.8 µM | [14] 46.7 µM and 52.8 µM | [15] 14.1 µM | [16] 41 µM and 28.3 µM | [17] 30 µM
inactive: [1] | [2] | [4] | [6] | [12] | [15] | [17] | [18]

Nc1ccc(C(=O)O)cc1
not listed: [2] | [19]
inactive: all other assays above

CCCCCCCO
not listed: [8]
inactive: all other assays above

O=C1CCCCCCCCCCCN1
active: [16] 11.9 µM
not listed: [2] | [20]
inactive: all other assays above

C=C(C)C(=O)OCCCCCCCCCCCC
active: [16] 32.6 µM
not listed: [2]
inactive: all other assays above
